For 2 compounds, inhibition results are on record in PubChem BioAssay AID1704 (The Scripps Research Institute Molecular Screening Center, 2009).

The nature of the experiment: CNGC cAMP sensor activity inhibitors, counter-screen for NPY-Y1 potentiator/agonist project, cell-based, HEK293-CNG parental, membrane potential fluorescence, Y1 set (AID 1704).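 Also: 0% = isoproterenol-stimulated DMSO wells and 100% = unstimulated DMSO wells.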 As to conditions: isoproterenol cAMP, at 3.6 µM, active compounds read high. A general note: Counterscreens check selectivity or assay interference.

The list shows a part of the results. A number with no mark means an inactive call. The source made the active and inactive calls.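 The calls were made as follows: active = inhibition above the mean of stimulated solvent-only control wells plus 3 SD (cut at about 22% in these data); inactive = the rest.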

Regarding `CSC1=NP(=S)(SC)N(C)c2nc3n(c21)CCC3` (configuration not stated), the inhibition was 3.97%.

For the compound `Cc1nn(Cc2ccccc2Cl)c(Cl)c1C(=O)OC(C(=O)NC(N)=O)C(C)C` (configuration not stated), the inhibition was 43.1% (active).

For orientation: inhibition means the percentage by which the read-out fell short of the control.
